The list is not random: actives were taken first. Their share in the collection is about 3.7%.
IL2 activator: qHTS of IL-2 Activators; IL-2 activation reporter assay, cell-based qHTS; stimulated with anti-CD3/CD4/CD28 beads; in transgenic mouse T cells; activation, % (series mostly up to about 46 µM); 0.065% of 360,000 active; AID 652025, 2013; in the data active = activation above about 50%; inconclusive = mostly about 30% to 49%; note: 0% is about no effect
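First, unstimulated transgenic mouse T cells were exposed to compound for 60 min. Next, anti-CD3/anti-CD4-coated beads with anti-CD28 were added. Finally, after 18 h at 37 degrees C, EGFP and DsRed were imaged.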
Nrf2 ARE act: qHTS of Nrf2 Activators | AREc32 ARE-luciferase reporter (MCF7-derived line), luminescence, 24 h | 0.31% of 410,000 active | Potency, µM (highest dose often 46.1 µM), for inactives: top-dose activation, usual class: activators; note: potency is the fitted concentration of half-maximal effect; % of control where 0% means no effect; nearly all actives have a fitted effect of over 65% in size
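AREc32 cells carrying an ARE-driven firefly luciferase, 1000 cells/well in OPTI-MEM with 5% FBS, dosed after overnight attachment and incubated 24 hr at 37 deg C. Steady-Glo luminescence read after 30 min at RT.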
Nrf2 block: Nrf2 qHTS screen for inhibitors. A549 ARE-Fluc reporter, luciferase luminescence, 18-24 h. 2.1% of 360,000 active. Potency, µM (highest dose often 46 µM), for the others: at the top dose activity change, negative = inhibition, actives largely listed as inhibitors; note: potency is the fitted concentration of half-maximal effect; % is set by controls: 0 for no effect and ±100 for the full control effect; nearly all actives have a fitted effect of over 60% in size
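Cells were seeded and rested 2 h, then exposed to compounds for 18-24 h. CellTiter-Fluor was read first as a viability measure. BugLite was added 15 min before the final luminescent read of ARE-luciferase activity in A549 cells.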
ClpP mod: qHTS Assay for Activators of ClpP | purified B. subtilis ClpP, FRET peptide cleavage, 20 min | Potency, µM (highest dose often 57.5 µM), for inactives: top-dose activity change, negative = active | 1.9% of 340,000 active; active = well fitted falling curve with a large enough effect; inconclusive = small, poorly fitted or top-dose-only effect; inactive = no such curve, though single readings can be large or run the other way; note: potency is the fitted concentration of half-maximal effect; the source files actives as falling curves though it sought activators and does not explain the sign; nearly all actives have a fitted effect of over 65% in size
Target sequence (P80244 whole entry, looked up): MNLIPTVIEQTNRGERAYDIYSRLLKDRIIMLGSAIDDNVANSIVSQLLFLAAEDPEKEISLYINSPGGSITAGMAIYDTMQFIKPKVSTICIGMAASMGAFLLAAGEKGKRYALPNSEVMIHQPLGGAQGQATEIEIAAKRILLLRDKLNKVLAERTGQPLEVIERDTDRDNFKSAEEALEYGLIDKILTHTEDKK
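Buffer: 100 mM Tris/HCl pH8, 100 mM KCl, 0.05% low protease BSA, 2.5% glycerol, 0.01% Tween-20. ClpP 10 microg/mL final; 20 min RT; delta FRET normalized to ADEP and DMSO controls.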
miR-21 act: qHTS Assay for Modulators of miRNAs and/orActivators of miR-21; HeLa miR-21 FLuc reporter, luciferase, 48 h; Potency, µM (highest dose often 38.3 µM), for inactives: at the highest dose activity change, positive = activation, hits mostly activators; 340,000 tested, under 10 active;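 note: % of control where 0% means no effect; miR-21 action dims this reporter so a rising signal means less miR-21 action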
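HeLa cells endogenously expressing miR-21, stably carrying CMV-driven firefly luciferase with a downstream miR-21 binding site, 2000 cells/well. Titrations up to approximately 40 uM, 48 hours; luciferase luminescence read.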
A549 viability: Nrf2 qHTS screen for inhibitors: counterscreen for cytotoxicity; A549 ARE-Fluc cells, CellTiter-Fluor viability, 18-24 h; Potency, µM (series often up to 46 µM), for inactives: at the highest dose activity change, negative = cytotoxicity, most hits filed as inhibitors; 0.16% of 390,000 active; AID 504648, 2011; note: potency is the fitted concentration of half-maximal effect; % is set by controls: 0 for no effect and ±100 for the full control effect
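Cytotoxicity counterscreen: CellTiter-Fluor fluorescence was measured in A549 ARE_Fluc cells after 18-24 h of compound exposure in a concentration series. The subsequent BugLite luminescent read reports ARE-luciferase activity.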
The depositor's hits bear a star; u = inconclusive; x = no result shown. Unless noted, calls come from the whole dose curve; as a rule, active = well fitted curve in the direction sought with a large enough effect; inconclusive = small, poorly fitted or top-dose-only effect, or another doubt; inactive = no such curve, though single readings can be large; an effect the other way counts as inactive or inconclusive.

SMILES	IL2 activator	Nrf2 ARE act	Nrf2 block	ClpP mod	miR-21 act	A549 viability
COc1ccc(NC(=O)Nc2nnc(N(C)C3CCCCC3)s2)c(OC)c1	x	0%	u	0%	6%	-11%
CN(C(=O)c1cccc(NC(=O)Cc2ccc([N+](=O)[O-])cc2)c1)C1CCCCC1	-5	2%	u	-1%	x	u
O=C(c1ccco1)N(Cc1ccc(Cl)cc1)C1CCS(=O)(=O)C1 (stereo not drawn)	1	1%	26µM*	-4%	-1%	-1%
O=C(CN1CCOCC1)NN=Cc1ccc([N+](=O)[O-])o1	1	-1%	x	-1%	x	x
Cc1ccc2ncc(C(=O)NCc3ccccc3Cl)c(=O)n2c1	x	0%	-13%	4%	4%	1%
O=C(c1cc2c(Cl)nc3ccccc3c2s1)N1CCCCC1	x	6%	7%	-2%	-47%	-4%
CCCCCCCCn1ccc(=N)cc1	-1	-2%	-23%	u	u	0%
CSc1ccc(CCNC(=O)c2cc3c(-c4ccccc4F)nn(C)c3s2)cc1	x	1%	u	4%	9%	u
CCN(CCN(C)C)C(=O)Cn1ncc2c([nH]c3ccc(C)cc32)c1=O	x	0%	13%	4%	-2%	0%
C=CCn1c(SCc2c(C)noc2C)nc2sc3c(c2c1=O)CCCCC3	0	-1%	16µM*	-4%	-2%	-28%
c1nc(NCC2CCCO2)c2ccc(-c3ccc4c(c3)OCO4)cc2n1 (stereo not drawn)	x	x	u	x	x	0%
COc1cc(NC(=O)COCc2cc(-c3ccc4c(c3)OCO4)on2)cc(OC)c1	x	0%	-2%	-8%	25%	3%
Cc1ccc(S(=O)(=O)Cc2ccc(C(=O)N3CCN(c4cccc(Cl)c4)CC3)o2)cc1	x	-1%	u	0%	u	-7%
Cc1cc(F)ccc1NC(=O)Cn1nc(N2CCN(c3ccccc3)CC2)ccc1=O	x	0%	-8%	0%	3%	-14%
Cc1cc(NC(=O)CSc2nc(-c3ccco3)cc(C(F)(F)F)n2)no1	1	0%	-17%	25µM*	21%	u
CCOc1ccc(-c2nc(C#N)c(N3CCN(CC)CC3)o2)cc1	0	-1%	-6%	10µM*	-7%	-5%
CCc1ccc(-c2cc(C(=O)Nn3cnnc3)c3ccccc3n2)cc1	-3	-2%	9.2µM*	-9%	u	2%
COc1cc(CN2CCNC(=O)C2CC(=O)N2CCCN(C(C)=O)CC2)cc(OC)c1 (stereo not drawn)	5	0%	13%	16µM*	-1%	-3%
CN(CC(=O)Nc1ccc(Cl)cc1)C(=O)c1cccc(S(=O)(=O)NCc2ccccc2)c1	-1	6%	-3%	-3%	11%	1%
COc1cccc(CNC(=O)c2ccc3c(c2)nc2n3CCC(C)C2)c1 (stereo not drawn)	x	3%	x	0%	-49%	17%
CNC(=O)c1cc2cc(OC)ccc2n1CCN(C)C	0	3%	-10%	u	-6%	2%
COc1ccc(-c2nn3c(-c4cc(-c5ccccc5)n[nH]4)nnc3s2)cc1	x	x	23µM*	-12%	x	-16%
COc1ccc(CNC(=O)CCc2nnc3n(CC(C)C)c(=O)c4ccccc4n23)cc1	x	0%	-2%	-7%	4%	2%
CCN1C(C(=O)c2ccccc2)=C(OC(=O)COc2ccc(C)cc2)c2ccccc2S1(=O)=O	x	-1%	23µM*	-1%	u	u
Cc1cc(C)cc(N(CC(=O)NC2CCCCC2)C(=O)CCCC(=O)Nc2ccccn2)c1	-1	0%	21µM*	x	11%	u
SMILES	IL2 activator	Nrf2 ARE act	Nrf2 block	ClpP mod	miR-21 act	A549 viability
CC(=O)N1CCc2c(sc3c2c(=O)n(-c2cc(Cl)ccc2C)c(=O)n3Cc2ccccc2F)C1	x	7%	7%	-5%	u	-1%
Clc1ccc2c(NCc3ccccn3)ncnc2c1	-1	6.3µM*	x	-8%	-2%	-1%
CC(C(=O)c1ccc(-c2ccccc2)cc1)[n+]1ccccc1 (stereo not drawn)	-3	2%	7.3µM*	-19%	21%	u
Nc1c(C(=O)OCC2CCCO2)c2nc3ccccc3nc2n1C1CCCC1 (stereo not drawn)	-1	6%	u	25µM*	-1%	-12%
CC(C)(C)OC(=O)[C@H](Cc1ccccc1)NC(=O)c1ncn2c1c(=O)[nH]c1ccc(Br)cc12	-3	0%	x	7.9µM*	x	x
COc1ccccc1CNC(=O)C1CCCN(c2nnc(C)c3c(C)n(-c4ccccc4)nc23)C1 (stereo not drawn)	x	4%	-35%	5%	2%	-7%
O=C(Nc1cccc(Br)c1)c1ccc(CN2CCc3ccccc3C2)cc1	0	9%	8.2µM*	-18%	10%	-18%
CCOc1cc(CNCCSc2nnnn2C)ccc1OCc1ccc(Cl)cc1Cl	x	-3%	-27%	0%	20%	u
N#Cc1c(N)c(C#N)c(-c2ccc(O)cc2)c2c1CCCC2	2	0%	x	22µM*	2%	-1%
Cn1nnnc1Sc1ncnc2scc(-c3ccccc3S(C)(=O)=O)c12	x	x	-18%	x	x	-2%
CCOC(=O)c1cc2c(=Cc3ccc(N(C)C)cc3)c3ccccc3n2[n+]1C	-4	4%	8.2µM*	-11%	x	u
Brc1ccc(-c2cn3nc4c(nc3n2)CCCC4)cc1	-2	0%	u	-14%	-37%	0%
Cc1ccc(-n2c(SCC(=O)Nc3cccc(S(N)(=O)=O)c3)nc3ccccc32)cc1	1	3%	21µM*	-4%	18%	u
COc1ccc(CNC(=O)c2csc(Cc3ccc(Cl)cc3)n2)cc1	-6	3%	23µM*	-25%	4%	9%
Cc1nc(-c2ccccc2)sc1-c1nc(-c2cccnc2)ncc1S(=O)(=O)c1ccccc1	-3	-1%	23µM*	u	-2%	u
C[C@@H]1[C@H](c2ccccc2)OCCS(=O)(=O)N1Cc1ccc(F)cc1	x	x	x	0%	x	x
COc1cccc(C(=O)Nc2ccc(Cl)c(-c3nc4ccccc4[nH]3)c2)c1	x	-1%	u	-20%	-5%	u
O=c1c2sc3ccccc3c2n(Cc2ccccc2F)c(=O)n1Cc1ccccc1	x	0%	2%	-10%	0%	2%
COc1ccc(C(=O)Nc2ccc(NC(=O)c3cccs3)cc2)cc1Cl	-1	0%	-12%	21%	-8%	-1%
CCCN(CCC)C(=O)CSc1nc2n[nH]c(C)c2c(=N)n1-c1ccc(OC)cc1	1	-1%	18µM*	-2%	23%	u

Screening data (PubChem)
